# Reference: PubChem BioAssay (NCATS)
# Values without a mark were called inactive. Results filed as inconclusive are left out. Where a call stands in place of a potency, no number is given. Activity calls are given as the source filed them. Calls come from the whole dose curve; as a rule, active = well fitted curve in the direction sought with a large enough effect; inconclusive = small, poorly fitted or top-dose-only effect, or another doubt; inactive = no such curve, though single readings can be large; an effect the other way counts as inactive or inconclusive.
# How the values were obtained:
# [1] = target: Glutathione peroxidase 1 (Homo sapiens) (UniProt P07203); experiment: Primary qHTS Assay for Inhibitors of Recombinant Selenoprotein Glutathione Peroxidase 1 (GPX1) (AID 1845191); note: nearly all actives have a fitted effect of over 65% in size
# In short: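 NADPH consumption tracked by fluorescence at 340/450 nm between t=0 and t=15 min, room temperature. Final mix: 10 nM GPX1, 100 nM glutathione reductase, 1 mM GSH, 0.5 mM NADPH, 0.5 mM cumene hydroperoxide, 0.01% BSA; 30 min compound–enzyme preincubation.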
# [2] = target: Luciferin 4-monooxygenase (Photinus pyralis) (UniProt P08659); experiment: Primary firefly luciferase (FLuc) qHTS assay for identification of artifact compounds. (AID 1845220); note: nearly all actives have a fitted effect of over 60% in size; note: potency is the fitted concentration of half-maximal effect; for activity change, negative = inhibition: series mostly up to about 54 µM
# In short: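 Compounds sat 15 min at room temperature with 10 uM luciferin and 10 uM ATP (pH 7.6 Tris acetate). Firefly luciferase (10 nM final) was then added, and luminescence was read 5 min later. Data normalized to no-enzyme and DMSO controls were Hill-fitted.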
# [3] = Primary fluorescence-based thiol-reactive (MSTI) qHTS assay for identification of artifact compounds. (AID 1845221); note: nearly all actives have a fitted effect of over 65% in size; note: potency is the fitted concentration of half-maximal effect;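 for activity change, negative = thiol reactive: series mostly up to about 54 µM; thiol-reactive compounds lower the probe fluorescence signal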
# In short: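 Curve-fitted percent inhibition (4-parameter Hill) derived from fluorescence, Ex 525/Em 598 nm, scaled with Acetyl-MSTI and MSTI; 1 h incubation at room temperature.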
# [4] = tested on: Nanoluciferase (engineered Oplophorus gracilirostris luciferase); experiment: Primary Nanoluciferase (NLuc) qHTS assay for identification of artifact compounds. (AID 1845222); note: series mostly up to about 54 µM
# In short: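 Luminescence from secreted NLuc (filtered, 1:55-diluted S16 cell medium) read 5 min after Nano-Glo substrate; compounds preincubated 15 min, RT. Hill fits of inhibition normalized to DMSO and no-enzyme.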
# [5] = Primary redox qHTS assay for identification of artifact compounds. (AID 1845223)
# In short: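 Redox-cycling detection via DTT (250 uM final) oxidation coupled to Amplex Red (25 uM)/HRP (250 mU/mL) in HBSS. 15 min preincubation plus 30 min after DTT, room temperature. Ex/Em 525/598 nm; 4-parameter Hill fit against DMSO and 10 uM DA3003.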
# [6] = target: Phospholipid hydroperoxide glutathione peroxidase GPX4 (Homo sapiens) (UniProt P36969); experiment: Primary qHTS Assay for Inhibitors of Recombinant Selenoprotein Glutathione Peroxidase 4 (GPX4) (AID 1845192); note: nearly all actives have a fitted effect of over 65% in size; note: potency is the fitted concentration of half-maximal effect; for activity change, negative = inhibition: series mostly up to about 50 µM
# In short: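 NADPH consumption followed by fluorescence at 340/450 nm, t=0 and after 15 min at room temperature. Reaction started with cumene hydroperoxide (0.5 mM final) after 30 min compound–GPX4 preincubation; final 200 nM GPX4, 100 nM GR, 1 mM GSH, 0.5 mM NADPH.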
# Chain of Phospholipid hydroperoxide glutathione peroxidase GPX4 (Homo sapiens) (P36969 whole entry, looked up): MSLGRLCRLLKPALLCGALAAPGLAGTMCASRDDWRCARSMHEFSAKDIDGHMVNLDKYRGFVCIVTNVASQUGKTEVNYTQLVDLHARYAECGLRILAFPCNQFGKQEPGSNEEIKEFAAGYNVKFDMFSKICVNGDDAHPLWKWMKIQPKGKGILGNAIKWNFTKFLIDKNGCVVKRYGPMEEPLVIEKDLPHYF
# Chain of Glutathione peroxidase 1 (Homo sapiens) (P07203 whole entry, looked up): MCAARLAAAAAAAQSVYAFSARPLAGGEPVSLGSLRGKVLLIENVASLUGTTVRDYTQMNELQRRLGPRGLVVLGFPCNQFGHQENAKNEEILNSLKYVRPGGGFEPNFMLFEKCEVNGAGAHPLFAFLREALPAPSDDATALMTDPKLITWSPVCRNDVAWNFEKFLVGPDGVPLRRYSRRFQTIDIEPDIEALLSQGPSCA
smiles,measurement,setting,value
CC(O)c1cc(C(=O)N[C@@H](C)Cn2ccc(-c3ccc(C#N)c(Cl)c3)n2)n[nH]1 (some centres undefined),Potency,[1],inactive
same,Potency,[2],inactive
same,Potency,[3],inactive
same,Potency,[4],inactive
same,Potency,[5],inactive
CC1(C)C2CC=C(COC3OC(COC4OCC(O)(CO)C4O)C(O)C(O)C3O)C1C2 (centres undefined),Potency,[1],inactive
same,Potency,[2],inactive
same,Potency,[3],inactive
same,Potency,[4],inactive
same,Potency,[5],inactive
CC(C)=CCC[C@](C)(O)[C@H]1CC[C@]2(C)[C@@H]1[C@H](O)CC1[C@@]3(C)CC[C@H](O)C(C)(C)C3[C@@H](O[C@@H]3O[C@H](CO)[C@@H](O)[C@H](O)[C@H]3O[C@@H]3OC[C@@H](O)[C@H](O)[C@H]3O)C[C@]12C (some centres undefined),Potency,[1],inactive
same,Potency,[2],inactive
same,Potency,[3],inactive
same,Potency,[4],inactive
same,Potency,[5],inactive
COc1cc2c(NC3CCN(CC4CCCCC4)CC3)nc(N3CCCN(C(C)C)CC3)nc2cc1OCCCN1CCCCC1,Potency,[1],inactive
same,Potency,[2],inactive
same,Potency,[3],inactive
same,Potency,[4],inactive
same,Potency,[5],inactive
COc1ccc(C(=O)n2c(C)c(Cc3cccc(O[C@@H](C)C(=O)O)c3)c3cc(OC(F)(F)F)ccc32)cc1,Potency,[1],inactive
same,Potency,[2],inactive
same,Potency,[3],inactive
same,Potency,[4],inactive
same,Potency,[5],inactive
CC1(O)CCCC2(C)C1CCC13CC(CO)C(CCC12)C3 (centres undefined),Potency,[1],inactive
same,Potency,[2],inactive
same,Potency,[3],inactive
same,Potency,[4],inactive
same,Potency,[5],inactive
CCOc1cc(C(=O)N2CCC(N3CCN(C)CC3)CC2)ccc1Nc1ncc2c(n1)N(C1CCCC1)c1ccccc1C(=O)N2C,Potency,[1],inactive
same,Potency,[2],inactive
same,Potency,[3],inactive
same,Potency,[4],inactive
same,Potency,[5],inactive
CNC(=O)c1ccccc1Nc1cc(Nc2ccc(N3CCOCC3)cc2OC)ncc1C(F)(F)F,Potency,[1],inactive
same,Potency,[2],inactive
same,Potency,[3],1.5 µM (active)
same,Potency,[4],inactive
CCOc1cc(CC(=O)NC(CC(C)C)c2ccccc2N2CCCCC2)ccc1C(=O)O (centres undefined),Potency,[6],inactive
same,Potency,[2],inactive
same,Potency,[3],inactive
same,Potency,[4],inactive
same,Potency,[5],inactive
C[C@@H]1C(=O)O[C@H]2[C@@H](O)C34[C@H]5C[C@@H](C(C)(C)C)C36[C@@H](OC(=O)[C@@H]6O)O[C@@]4(C(=O)O5)[C@@]12O (some centres undefined),Potency,[6],inactive
same,Potency,[2],inactive
same,Potency,[3],inactive
same,Potency,[4],inactive
same,Potency,[5],inactive
C[C@@H]1COCCN1c1cc(C2(S(C)(=O)=O)CC2)nc(-c2cccc3[nH]ccc23)n1,Potency,[6],18 µM (active)
same,Potency,[2],inactive
same,Potency,[3],inactive
same,Potency,[4],inactive
same,Potency,[5],inactive
CC(C)(F)C[C@@H](N[C@@H](c1ccc(-c2ccc(S(C)(=O)=O)cc2)cc1)C(F)(F)F)C(=O)NC1(C#N)CC1,Potency,[6],inactive
same,Potency,[2],inactive
same,Potency,[3],inactive
same,Potency,[4],inactive
same,Potency,[5],inactive
CC(c1ncncc1F)C(O)(Cn1cncn1)c1ccc(F)cc1F (centres undefined),Potency,[6],inactive
same,Potency,[2],inactive
same,Potency,[3],inactive
same,Potency,[4],inactive
same,Potency,[5],inactive
CC(C)c1c2cc(-c3ccnc(NC4CCC(NC5CCOCC5)CC4)n3)ccc2nn1C (centres undefined),Potency,[6],9.04 µM (active)
same,Potency,[2],inactive
same,Potency,[3],inactive
same,Potency,[4],inactive
same,Potency,[5],inactive
Cc1ccc(C(=O)N(CCCN)C(c2nc3cc(Cl)ccc3c(=O)n2Cc2ccccc2)C(C)C)cc1 (centres undefined),Potency,[6],inactive
same,Potency,[2],inactive
same,Potency,[3],inactive
same,Potency,[4],inactive
same,Potency,[5],inactive
NC(=O)C(CCC(F)(F)F)N(Cc1ccc(-c2ncon2)cc1F)S(=O)(=O)c1ccc(Cl)cc1 (centres undefined),Potency,[6],inactive
same,Potency,[2],inactive
same,Potency,[3],inactive
same,Potency,[4],inactive
same,Potency,[5],inactive
CC(C)(C(=O)NCC(F)(F)C(F)(F)F)C(=O)NC1C(=O)Nc2ccccc2-c2ccccc21 (centres undefined),Potency,[6],inactive
same,Potency,[2],inactive
same,Potency,[3],inactive
same,Potency,[4],inactive
same,Potency,[5],inactive
Cc1ccc(NC(=O)c2ccc(CN3CC[C@H](N(C)C)C3)c(C(F)(F)F)c2)cc1Nc1nccc(-c2cncnc2)n1,Potency,[6],inactive
same,Potency,[2],inactive
same,Potency,[3],inactive
same,Potency,[4],inactive
same,Potency,[5],inactive
CC(=O)OC12COC1CC(O)C1(C)C(=O)C(O)C3=C(C)C(OC(=O)C(O)C(NC(=O)OC(C)(C)C)c4ccccc4)CC(O)(C(OC(=O)c4ccccc4)C21)C3(C)C (centres undefined),Potency,[6],inactive
same,Potency,[2],inactive
same,Potency,[3],inactive
same,Potency,[4],inactive
same,Potency,[5],inactive
CNC(=O)c1ccccc1Nc1nc(Nc2ccc3c(c2OC)CCCC(N2CCN(CCO)CC2)C3)ncc1Cl (centres undefined),Potency,[6],inactive
same,Potency,[2],inactive
same,Potency,[3],inactive
same,Potency,[4],inactive
same,Potency,[5],inactive
CC(C)Oc1ccc(C(=O)NC(CNC(=O)CN(C)C)Cc2ccc(-c3cn4cccc(C(C)O)c4n3)cc2)cc1Cl (centres undefined),Potency,[6],inactive
same,Potency,[2],inactive
same,Potency,[3],inactive
same,Potency,[4],inactive
same,Potency,[5],inactive
CC1(C)CC[C@]2(C(=O)O)CC[C@]3(C)C(=CCC4[C@@]5(C)C[C@@H](O)[C@H](O)C(C)(C)C5CC[C@]43C)C2C1 (some centres undefined),Potency,[6],inactive
same,Potency,[2],inactive
same,Potency,[3],inactive
same,Potency,[4],inactive
same,Potency,[5],inactive
CCNC(=O)Nc1ccc(-c2nc3c(c(N4CCOC[C@@H]4C)n2)CCN(c2ncccn2)C3)cc1,Potency,[6],inactive
same,Potency,[2],inactive
same,Potency,[3],inactive
same,Potency,[4],inactive
same,Potency,[5],inactive
CNC(C)C(=O)NC(C(=O)N1CCCC1c1nc(C(=O)c2ccc(F)cc2)cs1)C1CCCCC1 (centres undefined),Potency,[6],inactive
same,Potency,[2],inactive
same,Potency,[3],inactive
same,Potency,[4],inactive
same,Potency,[5],inactive
CN(C)C/C=C/C(=O)Nc1cc2c(Nc3ccc(F)c(Cl)c3)ncnc2cc1OC1CCOC1 (centres undefined),Potency,[6],inactive
same,Potency,[2],inactive
same,Potency,[3],inactive
same,Potency,[4],inactive
same,Potency,[5],inactive
NC1(C(=O)NC(CCO)c2ccc(Cl)cc2)CCN(c2ncnc3[nH]ccc23)CC1 (centres undefined),Potency,[6],inactive
same,Potency,[2],inactive
same,Potency,[3],inactive
same,Potency,[4],inactive
same,Potency,[5],inactive
COc1ccc(C[C@H](N)C(=O)N[C@@H]2[C@H](O)[C@H](n3cnc4c(N(C)C)ncnc43)O[C@@H]2CO)cc1,Potency,[6],inactive
same,Potency,[2],inactive
same,Potency,[3],inactive
same,Potency,[4],inactive
same,Potency,[5],inactive
Cc1c(C(=O)Nc2ccc(N3CC(C)OC(C)C3)nc2)cccc1-c1ccc(OC(F)(F)F)cc1 (centres undefined),Potency,[6],inactive
same,Potency,[2],inactive
same,Potency,[3],inactive
same,Potency,[4],inactive
same,Potency,[5],inactive
Cc1cc(C)nc(NS(=O)(=O)c2ccc(NC(=S)NC(=O)COc3ccc(Br)cc3Cl)cc2)n1,Potency,[6],inactive
same,Potency,[2],inactive
same,Potency,[3],inactive
same,Potency,[4],inactive
same,Potency,[5],inactive
O=C(O)c1cn(C2CC2)c2cc(N3C[C@@H]4C[C@H]3CN4)c(F)cc2c1=O,Potency,[6],10.1 µM (active)
same,Potency,[2],inactive
same,Potency,[3],inactive
same,Potency,[4],inactive
same,Potency,[5],inactive
O=C(Nc1ccc(Cl)cc1F)c1ccccc1O,Potency,[6],inactive
same,Potency,[2],1.2 µM (active)
same,Potency,[3],inactive
same,Potency,[4],inactive
same,Potency,[5],inactive
CC(=O)O[C@H]1C(=O)[C@@]2(C)[C@H]([C@H](OC(=O)c3ccccc3)[C@]3(O)C[C@H](OC(=O)[C@H](O)[C@@H](NC(=O)c4ccccc4)c4ccccc4)C(C)=C1C3(C)C)[C@]1(OC(C)=O)CO[C@@H]1C[C@@H]2O,Potency,[6],inactive
same,"activity change, negative = inhibition",[2],-3.6% [at 11.6 µM]
same,"activity change, negative = thiol reactive",[3],52.3% [at 11.5 µM]
same,"activity, negative = inhibition",[4],4.66% [at 11.6 µM]
same,redox activity (% of DA3003),[5],1.32% [at 11.5 µM]
Cc1c(CN2CCN(C(=O)C(C)O)CC2)sc2c(N3CCOCC3)nc(-c3cnc(N)nc3)nc12 (centres undefined),Potency,[6],inactive
same,Potency,[2],inactive
same,Potency,[3],inactive
same,Potency,[4],inactive
same,Potency,[5],inactive
